This note sets out measurements from PubChem BioAssay AID707 (Columbia University Molecular Screening Center, 2007).

Out of some 91,000 compounds screened, about 310 (0.34%) were called active. Cut-off read from the data, not from the text of the source: active = inhibition above about 80%; inactive = the rest. For the sample, actives were picked, then their nearest neighbours and some compounds at random.

In this experiment the target is Bifunctional epoxide hydrolase 2 (Homo sapiens) (UniProt P34913). Description: soluble epoxide hydrolase inhibitors, primary screen, biochemical, human sEH (AID 707). The settings on record: recombinant human sEH enzymatic activity assay; at 2 µM; hits give high values.
Chain of Bifunctional epoxide hydrolase 2 (Homo sapiens) (P34913 whole entry, looked up): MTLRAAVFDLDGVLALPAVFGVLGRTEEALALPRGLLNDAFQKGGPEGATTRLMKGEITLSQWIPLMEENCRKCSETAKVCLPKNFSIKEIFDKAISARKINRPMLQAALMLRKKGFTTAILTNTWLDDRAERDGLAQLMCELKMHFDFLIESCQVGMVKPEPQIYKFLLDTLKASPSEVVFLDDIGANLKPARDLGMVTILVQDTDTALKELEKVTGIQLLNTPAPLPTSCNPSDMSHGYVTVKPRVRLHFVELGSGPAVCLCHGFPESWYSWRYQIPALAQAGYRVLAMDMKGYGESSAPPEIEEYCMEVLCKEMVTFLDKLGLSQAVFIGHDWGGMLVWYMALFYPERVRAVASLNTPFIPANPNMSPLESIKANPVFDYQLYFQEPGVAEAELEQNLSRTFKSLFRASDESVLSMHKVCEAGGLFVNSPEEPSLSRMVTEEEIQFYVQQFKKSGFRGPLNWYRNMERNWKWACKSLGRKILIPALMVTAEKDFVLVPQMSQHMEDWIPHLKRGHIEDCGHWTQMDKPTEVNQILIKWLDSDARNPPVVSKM
The term inhibition denotes the relative decrease from the control value, in per cent. With `Cc1ccccc1OCc1nnc(SCC(=O)N2c3ccccc3Sc3ccc(Cl)cc32)o1`, the inhibition was -2.3% (inactive).

Turning to `O=C(NCCSCc1ccccc1)c1ccc(Cl)c(S(=O)(=O)N2CCOCC2)c1`, the inhibition is 78.5% (inactive).

Turning to `N#C/C(=C/c1ccc(Cl)cc1)NC(=O)c1ccccc1`, the inhibition was 3.7% (inactive).

Turning to `Cc1ccc(-c2nn(-c3ccccc3)cc2/C=N/NC(=O)c2ccc3c(c2)OCO3)cc1`, the inhibition was -6.2% (inactive).

As to `Cc1ccccc1CSCCNC(=O)c1ccc(N(C)S(=O)(=O)c2ccccc2)cc1`, the inhibition is 36.1% (inactive).

On to `CC(C)CNC(=S)NNC(=O)c1ccccc1OC(F)F`, for which the inhibition is -9.6% (inactive).

On to `CC(=O)c1cccc(NC(=O)Nc2ccc(C)cc2)c1`, for which the inhibition was 48.2% (inactive).

On to `CCOc1ccc(NC(=O)Nc2ccc(N(C)C(C)=O)cc2)cc1`, for which the inhibition was 82.3% (active).

`O=C(c1ccccc1)C(Cn1cncn1)C(Sc1ccccc1)c1ccccc1` (stereo not drawn): the inhibition was -1.8% (inactive).

`O=C(COc1ccc(Cl)cc1)NCCC1=CCCCC1`: the inhibition was 14.4% (inactive).

For the compound `Cc1ccccc1CSCCNC(=O)c1ccc(Cl)c(S(=O)(=O)N2CCOCC2)c1`, the inhibition was 83.4% (active).

`Nc1nc(Br)c2ccccc2c1-c1ccc(F)cc1`: the inhibition is 4.8% (inactive).

On to `O=c1cc(N2CCN(Cc3ccccc3)CC2)c(-c2ccccc2)n[nH]1`, for which the inhibition is 5.8% (inactive).

Take `O=Cc1c(N2CCN(c3cccc(Cl)c3)CC2)nc2ccccn2c1=O`: the inhibition was 1.4% (inactive).

In the case of `COc1cccc(-c2nnc(SCCOc3ccc4c(C)cc(=O)oc4c3)o2)c1`, the inhibition was 12.2% (inactive).

Regarding `COc1ccccc1OCCNc1cc(N2CCOCC2)ccc1[N+](=O)[O-]`, the inhibition is -3.3% (inactive).

In the case of `COc1cccc(/C=N/NC(=O)C(=O)N2CCCC2)c1`, the inhibition was -4.3% (inactive).

With `COc1ccc2c(c1)SC(C)CC2=O` (stereo not drawn), the inhibition was -11.8% (inactive).

`CCOc1ccc(C(CCc2ccccc2)NC(=O)c2ccc(OC)c(OC)c2)cc1OCC` (stereo not drawn): the inhibition is -23.6% (inactive).

Regarding `Cc1cc([N+](=O)[O-])c(N2CCC[C@@H]2C(=O)O)c([N+](=O)[O-])c1`, the inhibition is 3.1% (inactive).

In the case of `c1ccc2c(C[n+]3csc4ccccc43)cccc2c1`, the inhibition is -9% (inactive).

Consider `COc1ccc(/C=C(/NC(=O)c2ccc(C)cc2)c2nc3ccccc3[nH]2)cc1OC`, for which the inhibition is 1.8% (inactive).

With `CC1CCCCN1CC(=O)NCc1ccc2c(c1)OCO2` (stereo not drawn), the inhibition was 3.9% (inactive).

Regarding `COc1ccc(C)cc1NC(=O)CCC(=O)Nc1nnc(C(F)(F)F)s1`, the inhibition is 15.2% (inactive).

In the case of `ONC(=Nc1ccc(Cl)cc1)c1ccccc1Cl`, the inhibition is -9.2% (inactive).

As to `COCc1cc(C)nc2sc3c(=O)n(-c4cccc5ccccc45)nnc3c12`, the inhibition was 3.4% (inactive).

`COc1ccc(/C=C2\CCCC3C2=NN(C(=O)c2scnc2C)C3c2ccc(OC)cc2)cc1` (stereo not drawn): the inhibition was -10.6% (inactive).

Turning to `CCc1ccc(/C=N/NC(=O)c2ccc(OC3CCCC3)cc2)s1`, the inhibition was 95.6% (active).

As to `Cc1ccc(NC(=S)Nc2ncccc2C)c(C)c1`, the inhibition was 6.9% (inactive).

On to `CC(C)C(NS(=O)(=O)c1cccs1)C(=O)Nc1nc(C(C)(C)C)cs1` (stereo not drawn), for which the inhibition is 3.1% (inactive).

On to `CO/N=C/c1ccc(N2CCN(C(=O)c3cccc(Cl)c3)CC2)c([N+](=O)[O-])c1`, for which the inhibition was -9.1% (inactive).

For `COc1ccccc1N(C)S(=O)(=O)c1ccc(C(=O)N2CCC(C(N)=O)CC2)cc1`, the inhibition is 12.9% (inactive).

Take `Cc1nnsc1S(=O)(=O)Cc1ccccc1Cl`: the inhibition is 4.8% (inactive).

In the case of `Cc1ccc2nc(SCc3nnc(-c4ccccc4[N+](=O)[O-])o3)c(C#N)cc2c1`, the inhibition is 0.2% (inactive).

`O=C(/C=C\NCC(=O)c1ccccc1)c1ccccc1`: the inhibition is 2.3% (inactive).

`CN(C(=O)CSc1nc(C2CC2)nc2ccccc12)c1nc(-c2ccccc2)cs1`: the inhibition was 4.4% (inactive).

On to `CCC(=O)Nc1ccc(C(=O)Nc2cc(C)on2)cc1`, for which the inhibition is -8.6% (inactive).

As to `CCOC(=O)c1ccc(NC(=O)CSc2nnc(COc3ccccc3OC)n2C)cc1`, the inhibition is 9.6% (inactive).

On to `CC1Cc2ccccc2N1CC(=O)Nc1ccc2c(c1)OC(F)(F)O2` (stereo not drawn), for which the inhibition was 49.2% (inactive).

With `COc1cc(C(=O)NC(=S)NCc2ccco2)cc(OC)c1OC`, the inhibition was 12% (inactive).

For the compound `CCC(C)n1c(-c2cc(OC)c(OC)c(OC)c2)nc2nc3ccccc3nc21` (stereo not drawn), the inhibition is -0.7% (inactive).

For the compound `COC(=O)c1ccccc1OCC(=O)N1CCN(c2ccc(Cl)cc2)CC1`, the inhibition is 46.4% (inactive).

As to `COc1ccc(C(=O)NC(=S)Nc2ccccc2N2CCN(S(C)(=O)=O)CC2)cc1OC`, the inhibition was 12.4% (inactive).

Regarding `Cc1cc(C(=O)OCC(=O)Nc2ccc(F)c(F)c2)c(C)o1`, the inhibition was 7.9% (inactive).

For the compound `COc1cccc(NC(=O)C2c3cc(OC)c(OC)cc3C(=O)N(C)C2c2cccnc2)c1` (stereo not drawn), the inhibition was -8.1% (inactive).

For `Cc1[nH]nc(-c2ccc(OCc3cnn(-c4ccccc4)c3)cc2O)c1Oc1ccc(Cl)cc1`, the inhibition is 11.4% (inactive).

Take `COc1ccc(SCc2noc(C(=O)NCC3CCCO3)c2C(=O)O)cc1` (stereo not drawn): the inhibition is 1.5% (inactive).

As to `CC(=O)Nc1ccccc1C(=O)C(=O)Nc1ccc(F)cc1`, the inhibition is -20.5% (inactive).

`O=C(COC(=O)c1ccccc1NC(=O)c1ccco1)Nc1ccc2c(c1)OC(F)(F)O2`: the inhibition was 28.3% (inactive).

As to `O=C(NC1CCCCC1)c1cc([N+](=O)[O-])ccc1N1CCOCC1`, the inhibition is 2.6% (inactive).

As for `CC(=O)c1cn(CCCCCCCCCCn2cc(C(C)=O)c(=O)[nH]c2=O)c(=O)[nH]c1=O`, the inhibition was -2% (inactive).

Take `Cc1ccc(-n2nc(N)c3c(=O)oc(N(C)C)nc32)cc1`: the inhibition is 10.2% (inactive).

With `CON(C)S(=O)(=O)c1ccc2c(c1)NC(=O)C1CCCN21` (stereo not drawn), the inhibition is -14.7% (inactive).

For the compound `COC(=O)C(NC(=O)c1ccc(OC)cc1)(Nc1ncc(S(=O)(=O)c2ccc([N+](=O)[O-])cc2)s1)C(F)(F)F` (stereo not drawn), the inhibition was -1.7% (inactive).

With `O=C(CSc1ccc(/C=N/NC(=O)c2cccc(F)c2)o1)Nc1ccccc1`, the inhibition was 79% (inactive).

`COc1cc(OC)c(/C=N/NC(=O)c2ccc([N+](=O)[O-])cc2)cc1Br`: the inhibition is 35.2% (inactive).

For `CONC(=O)c1cc(OCC(F)(F)F)ccc1OCC(F)(F)F`, the inhibition is 6% (inactive).

Turning to `O=C(NNS(=O)(=O)c1ccc(Cl)cc1)C1CCN(Cc2ccccc2)CC1`, the inhibition is -4% (inactive).

`Cc1ccccc1OC/C(O)=C(\C#N)c1nc2ccccc2[nH]1`: the inhibition is -13.4% (inactive).

For `COc1ccc(Cl)cc1NC(=O)CN(C)C(=O)CNC(=O)C12CC3CC(CC(C3)C1)C2`, the inhibition was 15.5% (inactive).

Consider `CCn1c2ccccc2c2cc(NC(=O)C/C(C)=N/NC(=O)c3ccccc3N)ccc21`, for which the inhibition is 4.8% (inactive).

With `Cc1cc2c(c(=O)n1C)C(C(C)C)C(C#N)=C(N)O2` (stereo not drawn), the inhibition is -3.6% (inactive).

With `O=C(O)c1ccccc1NC(=S)NC(NC(=O)c1ccccc1[N+](=O)[O-])C(Cl)(Cl)Cl` (stereo not drawn), the inhibition was 7.4% (inactive).
